# Laboratory results taken from ChEMBL document CHEMBL1961873, “Compounds: GSK PKIS; Assays: Nanosyn kinase panel” (2012).
# Values joined by “and” are separate entries in the source; they are usually repeats but may differ in a detail not shown here. Equal entries are not always repeated.
# What was measured:
# [1] = target: Glycogen synthase kinase-3 beta (Homo sapiens) (UniProt P49841); conditions: at 1 µM;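 note: reported values are mean percent inhibition of GSK3B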
# [2] = target: Homeodomain-interacting protein kinase 1 (Homo sapiens) (UniProt Q86Z02); conditions: at 0.1 µM
# Chain of Homeodomain-interacting protein kinase 1 (Homo sapiens) (Q86Z02 whole entry, looked up): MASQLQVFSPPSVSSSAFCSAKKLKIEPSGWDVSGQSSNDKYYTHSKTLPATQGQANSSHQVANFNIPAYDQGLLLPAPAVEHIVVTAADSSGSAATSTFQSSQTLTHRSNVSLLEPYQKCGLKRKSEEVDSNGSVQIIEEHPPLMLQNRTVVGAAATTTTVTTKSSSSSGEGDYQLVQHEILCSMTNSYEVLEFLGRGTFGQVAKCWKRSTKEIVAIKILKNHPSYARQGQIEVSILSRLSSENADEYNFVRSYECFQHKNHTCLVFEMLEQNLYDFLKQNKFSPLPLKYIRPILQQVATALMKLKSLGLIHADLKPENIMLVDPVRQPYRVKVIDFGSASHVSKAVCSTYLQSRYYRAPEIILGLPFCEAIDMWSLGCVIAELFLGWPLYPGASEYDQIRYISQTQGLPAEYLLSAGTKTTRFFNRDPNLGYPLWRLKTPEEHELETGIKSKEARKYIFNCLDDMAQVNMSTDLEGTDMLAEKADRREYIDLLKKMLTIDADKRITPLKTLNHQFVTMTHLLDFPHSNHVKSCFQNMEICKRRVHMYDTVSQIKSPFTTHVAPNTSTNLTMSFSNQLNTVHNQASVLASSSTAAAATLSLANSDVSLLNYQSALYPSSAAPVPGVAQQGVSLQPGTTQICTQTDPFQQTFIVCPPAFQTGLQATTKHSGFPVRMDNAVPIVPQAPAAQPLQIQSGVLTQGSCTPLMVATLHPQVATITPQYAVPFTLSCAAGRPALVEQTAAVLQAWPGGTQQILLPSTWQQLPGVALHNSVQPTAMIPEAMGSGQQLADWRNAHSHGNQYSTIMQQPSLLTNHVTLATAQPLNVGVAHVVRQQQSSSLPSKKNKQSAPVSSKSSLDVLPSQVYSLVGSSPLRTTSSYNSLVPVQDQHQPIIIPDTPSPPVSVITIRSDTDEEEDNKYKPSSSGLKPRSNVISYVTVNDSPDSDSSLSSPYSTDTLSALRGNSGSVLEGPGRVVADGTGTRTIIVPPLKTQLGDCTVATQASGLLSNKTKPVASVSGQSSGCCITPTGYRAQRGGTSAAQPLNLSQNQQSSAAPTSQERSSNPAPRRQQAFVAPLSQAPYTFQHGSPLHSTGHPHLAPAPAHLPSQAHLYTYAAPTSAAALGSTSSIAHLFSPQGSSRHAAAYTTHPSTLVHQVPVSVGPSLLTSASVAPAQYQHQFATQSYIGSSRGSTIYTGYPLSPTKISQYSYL
# [3] = target: Homeodomain-interacting protein kinase 1 (Homo sapiens) (UniProt Q86Z02); conditions: at 1 µM
# [4] = target: T1, Homeodomain-interacting protein kinase 4 (Homo sapiens) (UniProt Q8NE63); conditions: at 0.1 µM
# T1 sequence (whole entry): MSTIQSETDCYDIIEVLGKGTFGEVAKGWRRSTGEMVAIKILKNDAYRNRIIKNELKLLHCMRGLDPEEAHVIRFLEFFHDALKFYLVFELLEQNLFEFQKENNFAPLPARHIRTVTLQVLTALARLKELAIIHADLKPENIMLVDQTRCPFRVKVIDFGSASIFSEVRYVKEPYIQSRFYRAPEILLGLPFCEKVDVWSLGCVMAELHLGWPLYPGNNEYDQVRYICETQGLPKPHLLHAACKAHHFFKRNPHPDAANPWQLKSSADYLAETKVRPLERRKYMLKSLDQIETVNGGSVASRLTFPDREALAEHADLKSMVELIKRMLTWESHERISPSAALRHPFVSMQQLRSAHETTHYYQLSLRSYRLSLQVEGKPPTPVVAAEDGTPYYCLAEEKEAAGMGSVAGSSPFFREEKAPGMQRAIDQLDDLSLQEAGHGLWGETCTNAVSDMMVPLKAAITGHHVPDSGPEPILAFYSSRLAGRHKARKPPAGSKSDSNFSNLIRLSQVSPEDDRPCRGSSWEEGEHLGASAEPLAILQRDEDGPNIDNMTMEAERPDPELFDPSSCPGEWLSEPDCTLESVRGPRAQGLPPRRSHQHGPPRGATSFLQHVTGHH
# [5] = target: T1, Homeodomain-interacting protein kinase 4 (Homo sapiens); conditions: at 1 µM
# [6] = target: Mitogen-activated protein kinase 9 (Homo sapiens) (UniProt P45984); conditions: at 0.1 µM
# Chain of Mitogen-activated protein kinase 9 (Homo sapiens) (P45984 whole entry, looked up): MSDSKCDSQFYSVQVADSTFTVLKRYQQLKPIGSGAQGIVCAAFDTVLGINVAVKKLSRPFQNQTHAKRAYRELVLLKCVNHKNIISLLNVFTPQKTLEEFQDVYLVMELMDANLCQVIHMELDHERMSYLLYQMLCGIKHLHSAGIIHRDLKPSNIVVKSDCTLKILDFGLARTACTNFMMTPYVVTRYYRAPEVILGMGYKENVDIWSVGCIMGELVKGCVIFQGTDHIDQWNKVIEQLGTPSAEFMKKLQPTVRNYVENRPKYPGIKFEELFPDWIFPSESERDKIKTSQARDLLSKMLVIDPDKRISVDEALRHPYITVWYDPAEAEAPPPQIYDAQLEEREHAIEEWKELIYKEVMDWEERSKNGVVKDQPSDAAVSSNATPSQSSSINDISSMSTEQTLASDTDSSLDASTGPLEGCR
# [7] = target: Mitogen-activated protein kinase 9 (Homo sapiens) (UniProt P45984); conditions: at 1 µM
# [8] = target: Mitogen-activated protein kinase 1 (Homo sapiens) (UniProt P28482); conditions: at 0.1 µM
# Chain of Mitogen-activated protein kinase 1 (Homo sapiens) (P28482 whole entry): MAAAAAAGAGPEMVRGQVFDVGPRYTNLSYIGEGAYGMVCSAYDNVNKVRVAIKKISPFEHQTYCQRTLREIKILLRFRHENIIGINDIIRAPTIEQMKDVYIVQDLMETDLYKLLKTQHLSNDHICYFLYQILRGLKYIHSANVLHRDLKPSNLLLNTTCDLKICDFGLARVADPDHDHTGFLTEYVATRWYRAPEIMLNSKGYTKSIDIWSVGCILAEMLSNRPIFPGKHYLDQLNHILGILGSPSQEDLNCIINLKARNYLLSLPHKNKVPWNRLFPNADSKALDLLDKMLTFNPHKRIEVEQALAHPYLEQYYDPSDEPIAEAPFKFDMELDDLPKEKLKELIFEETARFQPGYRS
# [9] = target: Mitogen-activated protein kinase 1 (Homo sapiens) (UniProt P28482); conditions: at 1 µM
# [10] = target: Mitogen-activated protein kinase 3 (Homo sapiens) (UniProt P27361); conditions: at 0.1 µM
# Chain of Mitogen-activated protein kinase 3 (Homo sapiens) (P27361 whole entry): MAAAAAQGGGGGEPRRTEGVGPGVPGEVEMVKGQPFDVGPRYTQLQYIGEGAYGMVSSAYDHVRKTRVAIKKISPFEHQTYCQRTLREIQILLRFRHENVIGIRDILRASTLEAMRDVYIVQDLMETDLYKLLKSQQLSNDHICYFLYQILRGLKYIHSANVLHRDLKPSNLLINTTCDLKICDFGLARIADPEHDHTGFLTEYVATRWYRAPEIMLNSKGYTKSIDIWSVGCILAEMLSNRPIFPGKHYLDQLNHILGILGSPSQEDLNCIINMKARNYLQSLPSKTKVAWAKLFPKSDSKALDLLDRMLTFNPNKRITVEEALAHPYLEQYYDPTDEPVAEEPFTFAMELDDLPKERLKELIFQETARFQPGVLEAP
# [11] = target: Mitogen-activated protein kinase 3 (Homo sapiens) (UniProt P27361); conditions: at 1 µM
# [12] = target: SRSF protein kinase 3 (Homo sapiens) (UniProt Q9UPE1); conditions: at 0.1 µM
# Chain of SRSF protein kinase 3 (Homo sapiens) (Q9UPE1 whole entry): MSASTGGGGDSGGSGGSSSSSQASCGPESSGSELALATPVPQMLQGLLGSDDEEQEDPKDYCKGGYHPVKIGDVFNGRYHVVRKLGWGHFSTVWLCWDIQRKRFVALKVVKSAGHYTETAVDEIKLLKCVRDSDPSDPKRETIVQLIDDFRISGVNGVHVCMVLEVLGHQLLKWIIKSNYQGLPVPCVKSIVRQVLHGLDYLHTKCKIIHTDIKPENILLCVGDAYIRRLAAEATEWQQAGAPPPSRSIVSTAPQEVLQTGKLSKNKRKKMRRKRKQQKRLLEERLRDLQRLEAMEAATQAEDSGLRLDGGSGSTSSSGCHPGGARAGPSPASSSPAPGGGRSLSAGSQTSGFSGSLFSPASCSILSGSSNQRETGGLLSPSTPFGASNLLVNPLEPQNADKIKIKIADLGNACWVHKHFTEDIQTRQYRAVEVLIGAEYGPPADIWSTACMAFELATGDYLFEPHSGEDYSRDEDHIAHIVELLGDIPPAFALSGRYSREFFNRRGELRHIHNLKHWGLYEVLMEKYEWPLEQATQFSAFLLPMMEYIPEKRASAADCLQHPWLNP
# [13] = target: SRSF protein kinase 3 (Homo sapiens) (UniProt Q9UPE1); conditions: at 1 µM
# [14] = target: Mitogen-activated protein kinase 14 (Homo sapiens) (UniProt Q16539); conditions: at 0.1 µM
# Chain of Mitogen-activated protein kinase 14 (Homo sapiens) (Q16539 whole entry): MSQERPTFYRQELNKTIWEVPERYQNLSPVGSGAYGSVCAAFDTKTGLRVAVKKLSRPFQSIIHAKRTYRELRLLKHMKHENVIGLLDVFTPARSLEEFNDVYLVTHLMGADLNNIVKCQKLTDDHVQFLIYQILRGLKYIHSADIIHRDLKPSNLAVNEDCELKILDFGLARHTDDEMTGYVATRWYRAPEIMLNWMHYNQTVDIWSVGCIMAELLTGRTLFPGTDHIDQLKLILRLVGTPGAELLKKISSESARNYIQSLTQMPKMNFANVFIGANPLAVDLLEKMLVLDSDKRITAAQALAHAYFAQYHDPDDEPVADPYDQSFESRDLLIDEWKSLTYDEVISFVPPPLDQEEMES
# [15] = target: Mitogen-activated protein kinase 14 (Homo sapiens) (UniProt Q16539); conditions: at 1 µM
# [16] = target: Mitogen-activated protein kinase 11 (Homo sapiens) (UniProt Q15759); conditions: at 0.1 µM
# Chain of Mitogen-activated protein kinase 11 (Homo sapiens) (Q15759 whole entry): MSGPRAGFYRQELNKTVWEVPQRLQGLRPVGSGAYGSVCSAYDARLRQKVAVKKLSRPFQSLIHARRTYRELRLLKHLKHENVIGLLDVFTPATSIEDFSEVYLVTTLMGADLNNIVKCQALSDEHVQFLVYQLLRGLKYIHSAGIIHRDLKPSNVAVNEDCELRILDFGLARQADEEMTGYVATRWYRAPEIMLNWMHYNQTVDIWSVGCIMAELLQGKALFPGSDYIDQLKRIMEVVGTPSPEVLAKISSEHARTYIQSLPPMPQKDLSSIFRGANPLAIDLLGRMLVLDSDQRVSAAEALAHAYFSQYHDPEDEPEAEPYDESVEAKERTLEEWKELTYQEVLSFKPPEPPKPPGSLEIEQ
# [17] = target: Mitogen-activated protein kinase 11 (Homo sapiens) (UniProt Q15759); conditions: at 1 µM
# [18] = target: T2, Mitogen-activated protein kinase 13 (Homo sapiens) (UniProt O15264); conditions: at 0.1 µM
# T2 sequence (whole entry): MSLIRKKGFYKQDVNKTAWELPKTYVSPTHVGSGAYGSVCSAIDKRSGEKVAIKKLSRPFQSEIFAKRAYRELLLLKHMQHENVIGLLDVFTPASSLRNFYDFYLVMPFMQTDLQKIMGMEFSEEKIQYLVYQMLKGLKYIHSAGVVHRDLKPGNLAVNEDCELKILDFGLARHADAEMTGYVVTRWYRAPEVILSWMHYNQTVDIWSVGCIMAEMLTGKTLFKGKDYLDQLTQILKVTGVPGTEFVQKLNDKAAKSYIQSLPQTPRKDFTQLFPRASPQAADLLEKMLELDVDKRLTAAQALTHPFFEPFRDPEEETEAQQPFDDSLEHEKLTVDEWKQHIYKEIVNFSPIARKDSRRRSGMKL
# [19] = target: T2, Mitogen-activated protein kinase 13 (Homo sapiens); conditions: at 1 µM
# [20] = target: T3, Mitogen-activated protein kinase 12 (Homo sapiens) (UniProt P53778); conditions: at 0.1 µM
# T3 sequence (whole entry): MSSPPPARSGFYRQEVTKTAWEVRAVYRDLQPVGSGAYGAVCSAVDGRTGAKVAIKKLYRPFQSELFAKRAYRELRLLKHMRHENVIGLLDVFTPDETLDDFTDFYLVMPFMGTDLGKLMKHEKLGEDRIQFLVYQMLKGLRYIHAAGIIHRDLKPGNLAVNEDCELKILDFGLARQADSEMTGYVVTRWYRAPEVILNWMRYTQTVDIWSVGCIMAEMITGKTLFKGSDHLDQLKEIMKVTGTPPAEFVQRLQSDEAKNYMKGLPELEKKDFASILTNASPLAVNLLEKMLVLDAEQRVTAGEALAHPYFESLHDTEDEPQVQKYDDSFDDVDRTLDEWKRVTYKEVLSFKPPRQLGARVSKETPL
# Chain of Glycogen synthase kinase-3 beta (Homo sapiens) (P49841 whole entry, looked up): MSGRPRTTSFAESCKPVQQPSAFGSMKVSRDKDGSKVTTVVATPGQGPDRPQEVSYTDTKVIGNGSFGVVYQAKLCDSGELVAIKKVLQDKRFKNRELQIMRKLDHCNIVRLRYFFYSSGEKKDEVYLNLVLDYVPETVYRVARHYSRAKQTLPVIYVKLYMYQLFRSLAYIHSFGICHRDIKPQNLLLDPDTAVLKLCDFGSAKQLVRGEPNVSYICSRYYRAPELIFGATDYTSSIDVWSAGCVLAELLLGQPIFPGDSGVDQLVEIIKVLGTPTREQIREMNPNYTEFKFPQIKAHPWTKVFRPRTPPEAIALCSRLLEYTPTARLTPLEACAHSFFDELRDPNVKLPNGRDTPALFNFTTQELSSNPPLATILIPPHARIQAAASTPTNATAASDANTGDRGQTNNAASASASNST
Structure (SMILES),inhibition [1],inhibition [2],inhibition [3],inhibition [4],inhibition [5],inhibition [6],inhibition [7],inhibition [8],inhibition [9],inhibition [10],inhibition [11],inhibition [12],inhibition [13],inhibition [14],inhibition [15],inhibition [16],inhibition [17],inhibition [18],inhibition [19],inhibition [20]
CS(=O)(=O)CCNCc1ccc(-c2ccc3ncnc(Nc4ccc(OCc5ccccc5)cc4)c3c2)o1,3.37%,-0.23%,3.06%,0.8%,4.91%,2.23%,2.48%,4.02%,3.85%,2.1%,1.62%,-0.49%,0.73%,4.73%,7.34%,2.9%,4.87%,2.17%,1.45%,2.39%
Cc1ccc(-c2cc3c(NC(=O)C4CC4)ncnc3o2)cc1,38.2%,1.63%,9.22%,1.44%,7.28%,0.97%,5.49%,2.94%,4.73%,3%,1.29%,0.82%,0.53%,3.56%,6.38%,1.17%,7.45%,5.13%,4.2%,1.34%
COc1c(C(N)=O)cc(-c2ccc(Cl)cc2)cc1-c1ccc(S(N)(=O)=O)cc1,2.65%,-1.29%,-0.59%,0.4%,1.94%,3.46%,8.22%,5.87%,5.86%,4.58%,5.76%,2.9%,0.68%,8.26%,10.3%,4.78%,4.22%,4.33%,6.61%,4.27%
CCS(=O)(=O)c1ccc(OC)c(Nc2ncc(-c3cccc(C(C)=O)c3)o2)c1,12.4%,5.49%,23%,5.03%,27.3%,-1.02%,1.43%,4.9%,3.99%,2.3%,4.06%,0.96%,0.97%,2.16%,5.09%,3.95%,3.42%,-0.9%,3.45%,-1.65%
OCCCNc1nccc(-c2c(-c3ccc(F)cc3)nn3cc(C(F)(F)F)ccc23)n1,31.2%,-0.49%,3.61%,3.13%,6.59%,14.8%,59.7%,1.24%,7.07%,1.68%,5.6%,1.09%,3.54%,64.4%,91%,22.7%,68.7%,4.11%,3.39%,3.46%
N#Cc1cccc(Nc2ncc(-c3ccccc3)o2)c1,16.9%,3.5%,20.2%,6.92%,36.4%,1.32%,2.85%,1.39%,3.01%,2.87%,4.14%,-0.78%,0.7%,2.24%,3.69%,1.51%,5.93%,-0.16%,2.33%,3.74%
O=C(Nc1n[nH]c2nnc(-c3cccnc3)cc12)C1CC1,81.5%,33.6%,74%,0.58%,8.84%,0.33%,1.3%,0.58%,2.75%,0.53%,0.8%,-0.02%,-4.68%,-0.2%,-1.37%,0.57%,2.39%,-0.07%,5.16%,0.25%
CN(c1ccc(NC(=O)NCCN2CCOCC2)cc1)c1ccnc(Nc2ccc(CS(C)(=O)=O)cc2)n1,5.02%,2.62%,5.06%,6.23%,31.9%,1.5%,3.59%,5.07%,8.36%,4.06%,3.72%,0.77%,2.7%,0.79%,5.83%,4.13%,6.58%,1.11%,3.21%,0.47%
FC(F)(F)CNc1nccc(-c2cnn3ncccc23)n1,6.02%,0.25%,10.2%,-0.95%,3.01%,2.29%,4.42%,3.24%,5.24%,1.95%,2.69%,-4.16%,-0.66%,6.27%,5.78%,3.94%,6.08%,2.13%,2.49%,1.83%
COc1ccc(-c2nn3ncccc3c2-c2ccnc(Nc3ccc(F)c(F)c3)n2)cc1,5%,3.8%,4.38%,1.49%,1.58%,7.25%,23.9%,4.91%,5.09%,3.11%,6.78%,-0.12%,3.15%,33%,81%,11.9%,50.9%,0.5%,3.31%,4.66%
CN1CCN(Cc2ccc(-c3cc4ncnc(Nc5ccc(OCc6cccc(F)c6)c(Cl)c5)c4s3)o2)CC1,4.12% and 11.3%,-3.31% and 2.8%,0.3% and 2.78%,-0.43% and 2.01%,0.76% and 4.59%,0.58% and 7.12%,2.65% and 8.42%,9.37% and 6.21%,4.78% and 9.62%,2.39% and 7.04%,4.3% and 6.64%,-2.01% and -2.56%,-1.87% and -0.88%,11.4% and 3.49%,11.9% and 8.59%,7.76% and 7.78%,11.5% and 9.04%,2.21% and 1.13%,1.76% and 5.79%,1.79% and 3.59%
CCOc1ccc2c(-c3ccnc(Nc4cc(OC)cc(C(F)(F)F)c4)n3)cnn2n1,28%,20.1%,61.9%,4.81%,24.3%,1.36%,5.36%,0.19%,0.63%,0.36%,2.27%,-0.03%,-0.23%,8.65%,2.85%,-0.59%,1.71%,0.55%,2.07%,3.42%
CS(=O)(=O)Nc1ccc(-c2ccc3c(NC(=O)C4CC4)n[nH]c3c2)cc1,5.37%,-0.91%,5.67%,0.27%,5.43%,2.01%,3.22%,4.95%,1.75%,2.3%,3.17%,1.14%,-1.76%,2.35%,7.21%,1.53%,0.3%,3.39%,4.07%,1.3%
